These results are taken from PubChem BioAssay.

SMILES strings stand for the structures. The source made the active and inactive calls.

A short description of assay [1]: compound effects on differentiated 3T3-L1 adipocyte viability – cell-based, 3T3-L1 adipocytes, calcein-AM fluorescence, 48 h, basal, profiling panel (AID 1163). Conditions: 3T3-L1 adipocytes viability, higher = more signal.
Assay [2] can be described thus: compound effects on hepatocellular carcinoma cell viability – HepG2, calcein-AM fluorescence, 48 h, basal, profiling panel (AID 1164). Conditions: higher = more signal.
A short description of assay [3]: compound effects on multiple myeloma cell viability – MM1S, calcein-AM fluorescence, 48 h, basal, profiling panel (AID 1165). Conditions: higher = more signal.
A short description of assay [4]: calcein-AM signal in unstimulated myeloma cells – cell-based, calcein-AM fluorescence, 48 h, PK04 Diversity Set, profiling panel (AID 1166).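 Note: cells grown under basal conditions without added stimulus.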 As to conditions: RPMI8226 myeloma viability, higher = more signal.
The nature of assay [5]: JC-1 mitochondrial signal, unstimulated HepG2 cells – cell-based, JC-1 fluorescence, 24 h, 100 nL compound, profiling panel (AID 1167). As to conditions: HepG2 mitochondrial potential, higher = more signal.
Assay [6] can be described thus: JC-1 mitochondrial signal, unstimulated adipocytes – cell-based, JC-1 fluorescence, 3T3-L1 adipocytes, 24 h, 100 nL compound, profiling panel (AID 1168). As to conditions: JC-1 mitochondrial fluorescence, higher = more signal, called active from +8 up or from −8 down.
Assay [7] in a line: JC-1 mitochondrial signal, unstimulated myeloma cells – cell-based, JC-1 fluorescence, RPMI8226, 24 h, 100 nL compound, profiling panel (AID 1169). As to conditions: JC-1 mitochondrial potential fluorescence, higher = more signal.
Assay [8] in a line: JC-1 mitochondrial signal, unstimulated MM1S myeloma – cell-based, JC-1 fluorescence, 24 h, 100 nL compound, profiling panel (AID 1170). As to conditions: MM1S mitochondrial potential, higher = more signal.
A short description of assay [9]: resazurin metabolic signal in A549 cells – cell-based, resazurin fluorescence, 24 h, PK04 Diversity Set, profiling panel (AID 1171). As to conditions: A549 viability, higher = more signal, called active from +8 up or from −8 down. In general terms: The colour change of resazurin is a common sign of viable cells or microbes.
Assay [10] can be described thus: resazurin metabolic signal in HepG2 cells – cell-based, resazurin fluorescence, 24 h, PK04 Diversity Set, profiling panel (AID 1172). Conditions: HepG2 viability, higher = more signal.
Assay [11] in a line: budding yeast growth changes without added modifier – OD600, strain BY4716, 24 h, basal condition, primary screen (AID 1173). As to conditions: S. cerevisiae BY4716 growth, OD600, 24 h; higher = more signal, called active from +8 up or from −8 down.
A short description of assay [12]: viability profiling in MM1S myeloma cells – cell-based, resazurin fluorescence, basal, 24 h, PK04 Diversity Set, profiling panel (AID 1174). As to conditions: higher = more signal, called active from +8 up or from −8 down.
For assay [13], the target named is Dihydroorotate dehydrogenase (quinone), mitochondrial (Plasmodium falciparum (isolate 3D7)) (UniProt Q08210). Briefly: inhibition of P. falciparum DHODH – biochemical, C-terminal His tag, absorbance 600 nm, primary screen (AID 1175).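 Note: recombinant parasite enzyme with a five histidine tag at its C terminus.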 As to conditions: PfDHODH enzyme, DCIP absorbance 600 nm; higher = more signal, called active from +8 up or from −8 down.
Dihydroorotate dehydrogenase (quinone), mitochondrial (Plasmodium falciparum (isolate 3D7)), sequence (Q08210 whole entry, looked up): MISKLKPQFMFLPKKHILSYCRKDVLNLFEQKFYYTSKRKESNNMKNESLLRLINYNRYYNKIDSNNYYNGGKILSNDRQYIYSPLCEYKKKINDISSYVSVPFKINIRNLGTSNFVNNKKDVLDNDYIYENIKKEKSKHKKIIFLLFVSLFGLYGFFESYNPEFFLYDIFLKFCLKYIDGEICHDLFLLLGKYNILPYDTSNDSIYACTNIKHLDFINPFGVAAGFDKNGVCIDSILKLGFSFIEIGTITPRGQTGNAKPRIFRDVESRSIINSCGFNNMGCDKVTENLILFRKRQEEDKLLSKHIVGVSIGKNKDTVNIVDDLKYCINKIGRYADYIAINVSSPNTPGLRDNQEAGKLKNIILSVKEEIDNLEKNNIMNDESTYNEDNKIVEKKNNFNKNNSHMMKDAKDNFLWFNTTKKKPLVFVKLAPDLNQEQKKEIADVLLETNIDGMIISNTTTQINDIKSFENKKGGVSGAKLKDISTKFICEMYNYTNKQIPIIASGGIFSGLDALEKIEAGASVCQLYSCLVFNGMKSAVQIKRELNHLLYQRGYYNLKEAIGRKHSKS
Assay [14] in a line: growth modulation of vineyard yeast isolate – strain RM11-1a, OD600, basal, 24 h, primary screen (AID 1177).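 Note: cultures grown under basal conditions with no added stressor.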 Conditions: S. cerevisiae RM11-1a growth, OD600, 24 h; higher = more signal, called active from +8 up or from −8 down.
Assay [15] can be described thus: growth of efflux-deficient E. coli DRC39 – strain DRC39, OD650, 24 h, E. coli filamentation inducers, primary screen (AID 1178).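 Note: growth measured as culture turbidity by optical density at 650 nm.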 Conditions: E. coli DRC39 acrAB, higher = more signal, called active from +8 up or from −8 down.
Assay [16] is described as follows: growth of efflux-deficient E. coli DRC39 – strain DRC39, OD650, 48 h, E. coli filamentation inducers, primary screen (AID 1179).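 Note: screen aims at cell division blockers that make cells filament.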 As to conditions: E. coli DRC39 delta-acrAB growth, higher = more signal, called active from +8 up or from −8 down.
Assay [17] in a line: viability profiling in RPMI8226 myeloma cells – cell-based, resazurin fluorescence, basal, 24 h, PK04 Diversity Set, profiling panel (AID 1180).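 Note: RPMI8826 multiple myeloma cell line at 5000 cells per well.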 As to conditions: higher = more signal.
Assay [18] deals with E3 ubiquitin-protein ligase XIAP (Homo sapiens) (UniProt P98170). In words: small molecules binding XIAP protein – biophysical, small-molecule microarray, fluorescence 635 nm, primary screen (AID 1181).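 Note: score merges 667 nm emission and signal to noise over triplicate slides.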 Conditions: higher = more signal.
E3 ubiquitin-protein ligase XIAP (Homo sapiens), sequence (P98170 whole entry, looked up, the tested form may be a part): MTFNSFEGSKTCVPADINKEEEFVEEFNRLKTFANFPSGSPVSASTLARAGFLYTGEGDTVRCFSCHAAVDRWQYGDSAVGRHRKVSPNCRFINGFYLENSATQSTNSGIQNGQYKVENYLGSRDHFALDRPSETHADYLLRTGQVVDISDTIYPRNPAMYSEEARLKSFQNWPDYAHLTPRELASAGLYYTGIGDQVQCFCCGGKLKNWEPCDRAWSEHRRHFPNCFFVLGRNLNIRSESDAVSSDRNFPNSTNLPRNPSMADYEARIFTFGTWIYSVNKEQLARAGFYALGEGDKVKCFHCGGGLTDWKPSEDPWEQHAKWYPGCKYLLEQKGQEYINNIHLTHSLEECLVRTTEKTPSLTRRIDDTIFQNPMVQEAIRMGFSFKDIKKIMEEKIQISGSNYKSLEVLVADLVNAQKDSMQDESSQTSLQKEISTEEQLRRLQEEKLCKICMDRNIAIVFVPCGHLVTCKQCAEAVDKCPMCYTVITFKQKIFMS
Assay [19] relates to XIP peptide (Xip251-270) binding. Briefly: XIP fragment 251-270 binding compounds – biochemical, small-molecule microarray, fluorescence 635/667 nm, 0.1 µg/mL protein, primary screen (AID 1182). Conditions: fluorescent protein binding, 635 nm, higher = more signal, called active from +8 up or from −8 down.
A further assay has as its system XIP peptide (Xip251-270). In words: compounds binding XIP fragment 251-270 – biochemical, small-molecule microarray, fluorescence 635/667 nm, 0.5 µg/mL protein, primary screen (AID 1183). Conditions: fluorescence 635 nm, higher = more signal.

Take `O=C1O[C@@H](c2ccccc2)[C@@H](c2ccccc2)N2[C@@H](c3ccc(OCCO)cc3)[C@]3(C(=O)Nc4ccc(C#CC5(O)CCCCCC5)cc43)[C@@H](C(=O)NC[C@H](O)c3ccccc3)[C@H]12`: the z-score is 1.71 in [1]; 0.394 in assay [2]; -0.987 in assay [3]; 0.208 in assay [4]; -1.7 in [5]; 0.548 (inactive) in [6]. For the same molecule, the z-score in assay [7] is -0.535; in [8], -0.197; in [9] it was 0.883 (inactive); in assay [10] it was 0.18; in [11] it was 0.842 (inactive); in assay [12] it was 0.786 (inactive). Also, the z-score in [14] was 2.1 (inactive); in assay [15], 1.06 (inactive); in [16] it was 1.12 (inactive); in [17] it was 0.966. For the same molecule, the composite z-score in assay [13] was 0.935 (inactive); in assay [18], -0.304; in [19], 0.673 (inactive); with XIP peptide (Xip251-270) it was 0.819.

For the molecule `COc1ccc(/C=C/C(=O)c2cccc(OCC(=O)OC(C)(C)C)c2)cc1`, the z-score in assay [1] was 0.934; in assay [2], 0.158; in assay [3], -2.97; in assay [4] it was -2.67; in assay [5] it was 0.528; in [6] it was 0.342 (inactive). The z-score is -0.702 in assay [7]; 0.656 in assay [8]; 1.26 (inactive) in [9]; 0.163 in assay [10]; -1.39 (inactive) in [11]; 1.11 (inactive) in assay [12]. Besides, the z-score in [14] was -0.428 (inactive); in assay [15] it was 0.4 (inactive); in assay [16] it was 0.0785 (inactive); in [17], 1.76. Besides, the composite z-score in assay [13] is 0.131 (inactive); in assay [18], 0.0374; in assay [19], 0.401 (inactive); in the assay on XIP peptide (Xip251-270) it was 0.247.

For the molecule `CC(C)C[C@@H]1NC(=O)[C@H]2C[C@@H](C(=O)NCCCC[N+](C)(C)C)[C@@H](c3cccc(OCCO)c3)N2C1=O`, the z-score is 0.753 in assay [1]; -0.131 in assay [2]; 0.0808 in assay [3]; -0.583 in assay [4]; 1.22 in [5]; 1.37 (inactive) in assay [6]. Moreover, the z-score is -0.173 in assay [7]; 0.0969 in assay [8]; -0.474 (inactive) in assay [9]; 0.417 in assay [10]; -0.553 (inactive) in assay [11]; 0.932 (inactive) in assay [12]. The z-score in assay [14] was -0.915 (inactive); in assay [15], 0.709 (inactive); in [16] it was 0.569 (inactive); in assay [17] it was 0.33. For the same molecule, the composite z-score in assay [13] is -30.9 (active); in [18] it was -0.0476; in assay [19], 1.85 (inactive); with XIP peptide (Xip251-270), 0.705.

Regarding `C=CCC(OC(C)=O)[C@@H]1[C@@H](N(Cc2ccc(-c3ccccc3)cc2)C(=O)c2ccc(-c3ccccc3)cc2)c2cc(OCCCO)ccc2N1C(=O)c1ccc(-c2ccccc2)cc1` (stereo not given in full), the z-score in [1] was 0.948; in assay [2], 0.623; in assay [3] it was 0.787; in assay [4] it was 0.18; in assay [5], 2.74; in [6], 0.111 (inactive). The z-score is -0.176 in [7]; -0.0803 in assay [8]; 1.4 (inactive) in [9]; 1.46 in assay [10]; -0.435 (inactive) in assay [11]; 1.4 (inactive) in [12]. For the same molecule, the z-score in [14] was -0.738 (inactive); in [15] it was 1.34 (inactive); in [16], 0.995 (inactive); in assay [17], 0.899. For the same molecule, the composite z-score in [13] was 0.169 (inactive); in assay [18], -0.0102; in assay [19], -0.959 (inactive); with XIP peptide (Xip251-270), -0.58.

Consider `C=CC[C@]1(C(=O)N(C)C)N=C(c2ccc(OCCCO)cc2)O[C@H]1c1ccccc1CN=[N+]=[N-]`, for which the z-score is 0.988 in assay [1]; 1.18 in assay [2]; -1.17 in assay [3]; -0.862 in assay [4]; 2.11 in assay [5]; 0.0328 (inactive) in assay [6]. Besides, the z-score in assay [7] is -0.942; in assay [8], -0.587; in assay [9], 1.26 (inactive); in assay [10], 0.481; in assay [11] it was -1.26 (inactive); in assay [12], 0.838 (inactive). Moreover, the z-score is -0.197 (inactive) in assay [14], 1.53 (inactive) in assay [15], 0.442 (inactive) in assay [16] and 0.747 in [17]. Further, the composite z-score was -0.0916 (inactive) in [13], 0.0471 in assay [18], 0.137 (inactive) in assay [19] and 0.53 in the assay with XIP peptide (Xip251-270).

Consider `CC(C)(C)OC(=O)CC[C@]1(C(=O)NCc2ccccc2)COC(c2ccc(OCCCO)cc2)=N1`, for which the z-score in assay [1] was 0.978; in assay [2] it was -0.346; in [3], 0.614; in assay [4], 0.554; in assay [5], -0.0474; in [6], 0.186 (inactive). Besides, the z-score is -0.291 in assay [7]; 0.931 in [8]; 1.72 (inactive) in assay [9]; 0.931 in [10]; -1.67 (inactive) in assay [11]; 1.65 (inactive) in [12]. Besides, the z-score in [14] was -1.23 (inactive); in [15], 1.38 (inactive); in [16], 0.233 (inactive); in assay [17] it was 1.57. For the same molecule, the composite z-score in assay [13] is -1.28 (inactive); in assay [18] it was 0.141; in [19], 1.45 (inactive); in the assay on XIP peptide (Xip251-270), 0.0144.

In the case of `Cc1ccc(S[C@]2(C(=O)NC3CC3)CC(=O)N(Cc3ccccc3C(F)(F)F)[C@@H]2c2ccc(CO)cc2I)cc1`, the z-score in assay [1] is 0.421; in assay [2], -0.4; in [3], -2.65; in assay [4] it was -2.11; in [5], 1.44; in assay [6], 0.525 (inactive). The z-score in assay [7] was -0.513; in [8] it was -0.93; in assay [9], 0.149 (inactive); in assay [10], 0.436; in [11], -8 (inactive); in assay [12] it was -1.93 (inactive). Further, the z-score in assay [14] is -2.07 (inactive); in [15], 0.413 (inactive); in [16], 0.303 (inactive); in assay [17], -1.84. Further, the composite z-score is -2.6 (inactive) in [13], -0.29 in [18], 0.0437 (inactive) in assay [19] and -0.811 in the assay on XIP peptide (Xip251-270).

For `C=CC[C@@]1(C(=O)NCc2ccccc2)N=C(c2ccc(OCCCO)cc2)O[C@@H]1c1ccccc1`, the z-score in assay [1] is 0.791; in assay [2], -1.01; in assay [3], -2.93; in assay [4], -4.46; in [5] it was 0.0411; in assay [6], 1.84 (inactive). Also, the z-score in [7] is -1.23; in assay [8], 0.199; in assay [9] it was 0.0074 (inactive); in [10], 0.547; in assay [11], -2.16 (inactive); in assay [12], -0.47 (inactive). The z-score is -1.23 (inactive) in [14], 0.254 (inactive) in assay [15], -0.124 (inactive) in assay [16] and -1.48 in assay [17]. Also, the composite z-score in assay [13] is -0.904 (inactive); in assay [18], 1.49; in assay [19] it was 0.624 (inactive); with XIP peptide (Xip251-270) it was 0.784.
